Source: PubChem BioAssay (National Center for Advancing Translational Sciences (NCATS))
An excerpt weighted towards active compounds, which were near 8% of everything screened.
KB-V1 cytotox – KB-V1 MDR subline cytotoxicity. KB-V1 MDR cells viability, CellTiter-Glo, 72 h. Potency, µM (titrated, usually from 46.1 µM), usual class: cytotoxic. 400,000 compounds, 3.4% hits. AID 1347076; further: on the % scale 0 is the no-effect control and ±100 the full control effect; nearly all actives have a fitted effect of over 60% in size
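Compound-treated KB-V1 multidrug-resistant cells, 72 h, 37 degrees C; viability by CellTiter-Glo. Fitted qHTS curves give the values.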
HT1080-NT tox – kills 2HG-producing HT-1080-NT fibrosarcoma cells. HT-1080-NT fibrosarcoma viability, CellTiter-Glo ATP luminescence, 48 h. 360,000 compounds, 1.6% hits. Potency, µM (series often up to 46.1 µM), for inactives: at the top dose activity, negative = less viability, actives largely listed as cytotoxic. AID 686970;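 further: NT is the 2HG producing partner of a matched IDH1 knockdown line; 0% = DMSO-treated cells and -100% = media-only wells without cells; nearly all actives have a fitted effect of over 55% in size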
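Compounds were tested in concentration-response format on HT-1080-NT cells for 48 hours at 37 degrees C. Cell viability came from CellTiter-Glo luminescence; curves were classified by r2, response magnitude and activity.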
SW480 rereplic – induces DNA re-replication in SW480 colon adenocarcinoma cells; SW480 DNA re-replication, Hoechst DNA content imaging, 48 h; Potency, µM (highest dose often 46.1 µM), for the others: top-dose re-replication activation, actives largely listed as activators; 340,000 compounds, 1.8% hits; further: % of control where 0% means no effect; nearly all actives have a fitted effect of over 55% in size
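Per well, 250 cells were exposed to pinned compound for 48 hr. Nuclear DNA was visualised with Hoechst (40 min, 37 C) and total object intensity recorded by fluorescence scanning.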
KB-3-1 tox – KB-3-1 parental cell cytotoxicity; KB-3-1 viability, CellTiter-Glo ATP luminescence, 72 h; Potency, µM (series often up to 46.1 µM), hits mostly cytotoxic; 400,000 compounds, 1.4% hits; further: on the % scale 0 is the no-effect control and ±100 the full control effect; nearly all actives have a fitted effect of over 60% in size
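Cytotoxicity in the drug-sensitive parental line KB-3-1 was scored as loss of CellTiter-Glo luminescence following 72 h incubation with compound. Values come from curve fitting of normalized concentration-response data.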
MCF10A rerep – inducers of DNA re-replication in MCF 10A breast cells. MCF 10A DNA re-replication, Hoechst nuclear intensity, 48 h. Potency, µM (doses to about 46.1 µM), for the others: at the top dose activity, positive = re-replication, usual class: activators. 350,000 compounds, 2.9% hits. AID 624296; further: % of control where 0% means no effect; nearly all actives have a fitted effect of over 50% in size
HT1080 IDH1KD tx – toxicity to HT-1080 IDH1 knockdown cells (counter line) | Potency, µM (highest dose often 46.1 µM), inactives show at the highest dose activity, negative = toxicity, hits mostly cytotoxic | HT-1080 IDH1 knockdown viability, ATP luminescence, 48 h | AID 686971 | 360,000 compounds, 2% hits;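 further: 0% = DMSO wells and -100% = cell-free medium wells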
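% activity derives from luminescence (CellTiter-Glo), normalised to DMSO and no-cell wells. HT-1080-IDH1KD cells, 750/well, had 48 h compound exposure at 37 °C.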
* hit, by the source's call; i = inactive; ? = inconclusive; . = no result given. The call rests on the fitted dose curve; in most records, active means well fitted curve in the direction sought with a large enough effect; inconclusive means small, poorly fitted or top-dose-only effect, or another doubt; inactive means no such curve, though single readings can be large; an effect the other way counts as inactive or inconclusive. Potency means the concentration at half of the fitted maximal effect.

SMILES | KB-V1 cytotox | HT1080-NT tox | SW480 rereplic | KB-3-1 tox | MCF10A rerep | HT1080 IDH1KD tx
N#CC1=C(N)Oc2cc(O)ccc2C1c1cccs1 (stereo not given) | i | -17.2% | -4.9% | i | 0.1% | -20.3%
COc1nc(NC(C)(C)C)nc(Oc2ccc(=O)n(-c3ccccc3)n2)n1 | 20.6µM* | 0.7% | -0.7% | i | 10.8% | -10.5%
c1ccc(CNc2ncnc3nc(N4CCOCC4)[nH]c23)cc1 | i | . | . | ? | . | .
O=C(Oc1c(CN2CCOCC2)cc(Cl)c2cccnc12)c1ccccc1 | ? | ? | 8.2µM* | ? | ? | 10.3µM*
C/C(=N\NC(=O)c1nnn(-c2nonc2N)c1CN(C)c1ccccc1)c1ccc(O)cc1 | i | -15.1% | -12.7% | i | -19.8% | -15.0%
CN(C)CC1CCC/C(=C\c2ccc(OC(=O)/C=C/c3ccc(Cl)c(Cl)c3)cc2)C1=O (stereo not given) | ? | 1.6% | 5.3% | ? | -3.6% | -1.7%
COc1cccc(C(=O)C2CCCN(Cc3cccn3-c3ccccn3)C2)c1 (stereo not given) | i | ? | 5.4% | i | -1.9% | ?
CCN(CC)c1cc2c(cc1F)c(=O)c(S(=O)(=O)c1ccc(C)cc1)cn2Cc1ccc(F)cc1 | i | . | . | i | . | .
COc1cc(C2=NOC(C(=O)NCc3ccc(F)cc3)C2)cc(OC)c1OC (stereo not given) | 1.46µM* | 1.12µM* | 0.731µM* | 1.46µM* | 3.26µM* | 0.708µM*
CSCc1cc(C(=O)NCCN2CCOCC2)c(N)s1 | i | 1.9% | . | i | . | 8.1%
Cc1ccc(O)c(NC(=S)NC(=O)/C=C/c2ccccc2)c1 | ? | 6.5% | -8.3% | i | -0.1% | 5.5%
O=C(COC(=O)c1ccccc1Oc1ccccc1)Nc1ccc(Br)cc1 | . | 12.5% | . | . | . | 13.3%
COc1ccccc1CNC(=O)C(=O)NCC(c1ccc2c(c1)OCO2)N1CCOCC1 (stereo not given) | i | . | . | i | . | .
COC(=O)c1ccc(NC(=O)Nc2ccc(F)c(Cl)c2)cc1 | 18.4µM* | ? | 4.8% | i | ? | ?
CC(C)C[C@H](NC(=O)c1[nH]cnc1C(=O)Nc1ccc(CNC(=O)OC(C)(C)C)cc1)C(=O)OC(C)(C)C | ? | ? | 4.4% | i | ? | 18.4µM*
COC(=O)c1cc(OC)c(OC)cc1NCC(=O)Nc1ccc(OC)c(OC)c1 | ? | 1.3% | -120.3% | i | 9.2% | 0.0%
CCOC(=O)c1ccccc1NC(=O)Cn1nnc2sc3c(c2c1=O)CCCC3 | i | . | . | i | . | .
COc1cc(C2c3c(-c4c(C)cc(C)cc4O)n[nH]c3C(=O)N2CCCOC(C)C)cc(OC)c1OC (stereo not given) | i | . | . | i | . | .
CC(C(=O)NC1C=CS(=O)(=O)C1)N1C(=O)/C(=C/c2cccc(Cl)c2)SC1=S (stereo not given) | i | ? | 7.4% | i | ? | ?
CCCC(=O)Nc1nc2c(s1)CC(C(C)(C)C)CC2 (stereo not given) | i | . | . | i | . | .
CCOC(=O)c1cc(-c2ccccc2)nc2nc(N3CCCCC3)sc12 | i | 7.7% | 4.1% | i | 9.2µM* | 10.5%
CCc1ccc(/C=C2\SC(=S)N(CCCC(=O)NCCCN3CCOCC3)C2=O)cc1 | i | -17.9% | . | i | . | ?
CCOC(=O)C1=C(CC)OC(N)=C(C#N)C1c1ccsc1 (stereo not given) | i | 14.9% | 0.259µM* | i | 3.9% | -9.8%
CC(NC(=O)C1CCN(c2nc3ccccc3nc2C(F)(F)F)CC1)c1ccccc1 (stereo not given) | i | . | . | i | . | .
CC(C)Cn1cnc2c(c(-c3ccccc3)c(-c3ccccc3)n2Cc2ccco2)c1=N | ? | ? | ? | ? | ? | 16.4µM*
